According to the supplement of paper PMC12669032:

Columns and labels:
Assay in all cases: growth AUC relative to DMSO control (median of replicates) (fraction); higher = more growth (less inhibition), active = hit call of the paper
Details in all cases: 20 µM; 24 h;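 active = AUC reduced over 20% with Padj below 0.05 in at least 2 of 3 replicates; inactive = otherwise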
Akkermansia muciniphila = test system: Akkermansia muciniphila
Outline: (§1)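 In round-bottom 96-well plates sealed with pierced gas-permeable seals, gut bacterial monocultures in mGAM were grown anaerobically at 37 °C from OD600 0.05 with 20 µM compound (1% DMSO). OD600 readings were taken hourly for 24 h, and the minimum OD was set to 0. Area under the growth curve was then normalised to the plate median of solvent-only wells, or to row and column medians on the industrial chemical plate. The value given is the median of three biological replicates grown on separate days.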

Bacteroides caccae = test system: Bacteroides caccae
Outline: as §1

Bacteroides clarus = test system: Bacteroides clarus
Outline: as §1

Bacteroides dorei = test system: Bacteroides dorei
Outline: as §1

Bacteroides stercoris = test system: Bacteroides stercoris
Outline: as §1

[1] = test system: Bacteroides thetaiotaomicron
Outline: as §1

Bacteroides uniformis = test system: Bacteroides uniformis
Outline: as §1

[2] = test system: Bifidobacterium longum subsp. longum
Outline: as §1

Clostridium difficile = test system: Clostridium difficile
Outline: as §1

Collinsella aerofaciens = test system: Collinsella aerofaciens
Outline: as §1

Coprococcus comes = test system: Coprococcus comes
Outline: as §1

Escherichia coli ED1a = test system: Escherichia coli ED1a
Outline: as §1

Escherichia coli IAI1 = test system: Escherichia coli IAI1
Outline: as §1

Eubacterium rectale = test system: Eubacterium rectale
Outline: as §1

[3] = test system: Fusobacterium nucleatum subsp. animalis
Outline: as §1

Lactobacillus gasseri = test system: Lactobacillus gasseri
Outline: as §1

Lactobacillus paracasei = test system: Lactobacillus paracasei
Outline: as §1

Odoribacter splanchnicus = test system: Odoribacter splanchnicus
Outline: as §1

[4] = test system: Parabacteroides distasonis
Outline: as §1

Parabacteroides merdae = test system: Parabacteroides merdae
Outline: as §1

Measured: growth AUC

Cc1ccc2nc3sc(=O)sc3nc2c1
inactive: Akkermansia muciniphila 1.04 | Bacteroides caccae 0.982 | Bacteroides clarus 1.01 | Bacteroides dorei 0.985 | Bacteroides stercoris 0.879 | [1] 1 | Bacteroides uniformis 1.04 | [2] 1.07 | Clostridium difficile 1.02 | Collinsella aerofaciens 0.982 | Coprococcus comes 0.964 | Escherichia coli ED1a 0.969 | Escherichia coli IAI1 0.948 | Eubacterium rectale 1.02 | [3] 1.04 | Lactobacillus gasseri 0.915 | Lactobacillus paracasei 0.954 | Odoribacter splanchnicus 1.14 | [4] 0.924 | Parabacteroides merdae 0.954

CNC(=O)N(C)c1nnc(C(C)(C)C)s1
inactive: Akkermansia muciniphila 0.742 | Bacteroides caccae 1.02 | Bacteroides clarus 0.97 | Bacteroides dorei 1.05 | Bacteroides stercoris 1 | [1] 0.993 | Bacteroides uniformis 1.01 | [2] 0.925 | Clostridium difficile 1 | Collinsella aerofaciens 1.04 | Coprococcus comes 0.995 | Escherichia coli ED1a 0.99 | Escherichia coli IAI1 0.945 | Eubacterium rectale 0.931 | [3] 0.969 | Lactobacillus gasseri 1.16 | Lactobacillus paracasei 0.941 | Odoribacter splanchnicus 0.963 | [4] 0.973 | Parabacteroides merdae 1

O=C(O)c1ccccc1C(=O)Nc1cccc2ccccc12
inactive: Akkermansia muciniphila 1.04 | Bacteroides caccae 1.04 | Bacteroides clarus 1.02 | Bacteroides dorei 1.02 | Bacteroides stercoris 1.18 | [1] 1.01 | Bacteroides uniformis 0.993 | [2] 1.03 | Clostridium difficile 1.01 | Collinsella aerofaciens 1.03 | Coprococcus comes 0.971 | Escherichia coli ED1a 1.05 | Escherichia coli IAI1 1 | Eubacterium rectale 1.08 | [3] 1.06 | Lactobacillus gasseri 0.979 | Lactobacillus paracasei 1.02 | Odoribacter splanchnicus 1.06 | [4] 0.979 | Parabacteroides merdae 0.987

O=C(Nc1ccccc1)Nc1ccnc(Cl)c1
inactive: Akkermansia muciniphila 0.926 | Bacteroides caccae 0.9 | Bacteroides clarus 0.949 | Bacteroides dorei 0.977 | Bacteroides stercoris 0.926 | [1] 0.94 | Bacteroides uniformis 0.886 | [2] 0.959 | Clostridium difficile 0.941 | Collinsella aerofaciens 1.01 | Coprococcus comes 1.03 | Escherichia coli ED1a 0.942 | Eubacterium rectale 0.803 | [3] 1.1 | Lactobacillus gasseri 0.858 | Lactobacillus paracasei 0.971 | Odoribacter splanchnicus 0.912 | Parabacteroides merdae 0.888
active: Escherichia coli IAI1 0.788 | [4] 0.677

ClC(Cl)=C(c1ccc(Cl)cc1)c1ccc(Cl)cc1
inactive: Akkermansia muciniphila 1.1 | Bacteroides caccae 0.933 | Bacteroides clarus 0.961 | Bacteroides dorei 0.953 | Bacteroides stercoris 1.18 | [1] 0.956 | Bacteroides uniformis 1.01 | [2] 1.05 | Clostridium difficile 0.969 | Collinsella aerofaciens 0.842 | Coprococcus comes 0.914 | Escherichia coli ED1a 1 | Escherichia coli IAI1 0.986 | Eubacterium rectale 1.02 | [3] 1.03 | Lactobacillus gasseri 0.938 | Lactobacillus paracasei 0.921 | Odoribacter splanchnicus 1.02 | [4] 0.985 | Parabacteroides merdae 0.909

CCC(C)n1c(=O)[nH]c(C)c(Br)c1=O (stereo not given)
active: Bacteroides uniformis 0.775
inactive: Akkermansia muciniphila 1.12 | Bacteroides caccae 0.833 | Bacteroides clarus 0.99 | Bacteroides dorei 0.952 | Bacteroides stercoris 1.13 | [1] 0.911 | [2] 1.02 | Clostridium difficile 0.945 | Collinsella aerofaciens 0.96 | Coprococcus comes 1.02 | Escherichia coli ED1a 0.979 | Escherichia coli IAI1 0.94 | Eubacterium rectale 1.07 | [3] 1.01 | Lactobacillus gasseri 0.869 | Lactobacillus paracasei 1.03 | Odoribacter splanchnicus 0.461 | [4] 0.926 | Parabacteroides merdae 0.891

CCOP(=O)(OCC)O/C(=C\Cl)c1ccc(Cl)cc1Cl
active: [4] 0.725
inactive: Akkermansia muciniphila 0.854 | Bacteroides caccae 0.982 | Bacteroides clarus 0.952 | Bacteroides dorei 0.983 | Bacteroides stercoris 0.956 | [1] 0.962 | Bacteroides uniformis 0.942 | [2] 0.873 | Clostridium difficile 1 | Collinsella aerofaciens 1 | Coprococcus comes 0.994 | Escherichia coli ED1a 0.984 | Escherichia coli IAI1 1.01 | Eubacterium rectale 0.899 | [3] 0.987 | Lactobacillus gasseri 1.06 | Lactobacillus paracasei 1.02 | Odoribacter splanchnicus 0.972 | Parabacteroides merdae 0.945

COP(=S)(OC)Oc1ccc(C#N)cc1
inactive: Akkermansia muciniphila 1.1 | Bacteroides caccae 1 | Bacteroides clarus 1.03 | Bacteroides dorei 1.04 | Bacteroides stercoris 1.02 | [1] 0.989 | Bacteroides uniformis 1.04 | [2] 1.01 | Clostridium difficile 1.03 | Collinsella aerofaciens 1.01 | Coprococcus comes 1.04 | Escherichia coli ED1a 1.04 | Escherichia coli IAI1 1.02 | Eubacterium rectale 1.11 | [3] 1.04 | Lactobacillus gasseri 1.03 | Lactobacillus paracasei 1 | Odoribacter splanchnicus 1.02 | [4] 1.07 | Parabacteroides merdae 1

Clc1ccccc1Cl
inactive: Akkermansia muciniphila 0.952 | Bacteroides caccae 1.02 | Bacteroides clarus 1.02 | Bacteroides dorei 0.992 | Bacteroides stercoris 0.991 | [1] 0.986 | Bacteroides uniformis 1.03 | [2] 1.11 | Clostridium difficile 0.996 | Collinsella aerofaciens 0.975 | Coprococcus comes 1.02 | Escherichia coli ED1a 0.971 | Escherichia coli IAI1 0.994 | Eubacterium rectale 0.972 | [3] 0.975 | Lactobacillus gasseri 0.948 | Lactobacillus paracasei 1.02 | Odoribacter splanchnicus 0.95 | [4] 0.996 | Parabacteroides merdae 1.01

O=C(Nc1ccc(F)cc1F)c1cccnc1Oc1cccc(C(F)(F)F)c1
inactive: Akkermansia muciniphila 0.947 | Bacteroides caccae 0.929 | Bacteroides clarus 0.965 | Bacteroides dorei 0.882 | Bacteroides stercoris 0.924 | [1] 0.966 | Bacteroides uniformis 1.01 | [2] 1 | Clostridium difficile 0.977 | Collinsella aerofaciens 0.946 | Coprococcus comes 0.999 | Escherichia coli ED1a 0.968 | Escherichia coli IAI1 0.965 | Eubacterium rectale 1.06 | [3] 0.939 | Lactobacillus gasseri 0.891 | Lactobacillus paracasei 1.05 | Odoribacter splanchnicus 1.06 | [4] 0.962 | Parabacteroides merdae 0.971

COC(=O)COc1cc(Cl)c(Cl)cc1Cl
inactive: Akkermansia muciniphila 0.868 | Bacteroides caccae 1.01 | Bacteroides clarus 0.952 | Bacteroides dorei 1 | Bacteroides stercoris 1.01 | [1] 0.97 | Bacteroides uniformis 0.966 | [2] 0.906 | Clostridium difficile 1.01 | Collinsella aerofaciens 1 | Coprococcus comes 0.967 | Escherichia coli ED1a 0.976 | Escherichia coli IAI1 1.02 | Eubacterium rectale 0.914 | [3] 0.981 | Lactobacillus gasseri 1.18 | Lactobacillus paracasei 1.11 | Odoribacter splanchnicus 0.974 | [4] 0.983 | Parabacteroides merdae 0.99

CCOP(=S)(OCC)SCS(=O)(=O)C(C)(C)C
inactive: Akkermansia muciniphila 0.89 | Bacteroides caccae 1.02 | Bacteroides clarus 0.944 | Bacteroides dorei 0.994 | Bacteroides stercoris 0.976 | [1] 1.01 | Bacteroides uniformis 1.01 | [2] 0.966 | Clostridium difficile 0.98 | Collinsella aerofaciens 1.02 | Coprococcus comes 0.991 | Escherichia coli ED1a 1.01 | Escherichia coli IAI1 0.966 | Eubacterium rectale 1.08 | [3] 0.964 | Lactobacillus gasseri 1.02 | Lactobacillus paracasei 1.03 | Odoribacter splanchnicus 0.979 | [4] 1.02 | Parabacteroides merdae 0.986

CN(C(=O)COc1nc2ccccc2s1)c1ccccc1
inactive: Akkermansia muciniphila 1.06 | Bacteroides caccae 0.925 | Bacteroides clarus 1.03 | Bacteroides dorei 0.956 | Bacteroides stercoris 1.26 | [1] 0.96 | Bacteroides uniformis 0.934 | [2] 1.12 | Clostridium difficile 0.982 | Collinsella aerofaciens 1.01 | Coprococcus comes 1.01 | Escherichia coli ED1a 1.02 | Escherichia coli IAI1 0.952 | Eubacterium rectale 1 | [3] 1.1 | Lactobacillus gasseri 1.13 | Lactobacillus paracasei 1.02 | Odoribacter splanchnicus 0.934 | [4] 0.948 | Parabacteroides merdae 0.998

CCOP(=S)(OCC)SCSc1ccc(Cl)cc1
inactive: Akkermansia muciniphila 1.04 | Bacteroides caccae 0.954 | Bacteroides clarus 0.972 | Bacteroides dorei 0.984 | Bacteroides stercoris 1.09 | [1] 0.987 | Bacteroides uniformis 0.943 | [2] 1.03 | Clostridium difficile 1 | Collinsella aerofaciens 0.963 | Coprococcus comes 0.975 | Escherichia coli ED1a 0.986 | Escherichia coli IAI1 0.964 | Eubacterium rectale 0.909 | [3] 1.07 | Lactobacillus gasseri 0.884 | Lactobacillus paracasei 1 | Odoribacter splanchnicus 1.06 | [4] 0.911 | Parabacteroides merdae 0.977

CC1(C)CC/C(=C\c2ccc(Cl)cc2)C1(O)Cn1cncn1 (stereo not given)
inactive: Akkermansia muciniphila 0.95 | Bacteroides caccae 0.976 | Bacteroides clarus 0.983 | Bacteroides dorei 0.965 | Bacteroides stercoris 0.792 | [1] 0.971 | Bacteroides uniformis 0.995 | [2] 1.08 | Clostridium difficile 0.984 | Collinsella aerofaciens 0.987 | Coprococcus comes 0.974 | Escherichia coli ED1a 0.999 | Escherichia coli IAI1 0.98 | Eubacterium rectale 0.986 | [3] 0.97 | Lactobacillus gasseri 0.935 | Lactobacillus paracasei 0.955 | Odoribacter splanchnicus 1.04 | [4] 0.964 | Parabacteroides merdae 0.967
